In the library only some 6.6% were active in any assay of this set; here they are far more common.
GDH-TPI inh – counter-screen for M. tuberculosis FBA inhibitors: GDH-TPI coupled enzymes. hit rate 1.2% among 360,000. GDH-TPI coupled enzyme counterscreen, NADH absorbance. inhibition, % at 4.8 µM. AID 588335; in the data active = inhibition above about 30%;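 also: 0% = DMSO wells and 100% = wells lacking the enzyme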
BoNT F protease – inhibitors of Botulinum neurotoxin F light chain protease | Multiplex microsphere protease cleavage assay, flow cytometry | hit rate 0.22% among 360,000 | inhibition, % at 10 µM; in the data active = inhibition above about 35%, passing the limit was not always enough; inconclusive = no clear call, values can overlap the other calls; also: plate controls were buffer without enzyme for full effect and enzyme alone for no effect
Autofluor counter – counter-screen for toxin protease inhibitors: compound fluorescence; fluorescence intensity (no concentration beside the values); AID 624483; hit rate 3.1% among 360,000; compound autofluorescence counterscreen, microsphere flow cytometry; stronger effect = higher value; in the data active = fluorescence intensity above about 16000; inconclusive = no clear call, values can overlap the other calls
Anthrax LF inh2 – blocks Bacillus anthracis lethal factor protease | AID 588501 | hit rate 0.12% among 360,000 | inhibition, % at 10 µM | P15917 | multiplex microsphere protease cleavage assay, LF; also: plate controls were buffer without enzyme for full effect and enzyme alone for no effect
BoNT A protease – inhibitors of Botulinum neurotoxin A light chain protease; multiplex microsphere protease substrate cleavage, flow cytometry; inhibition, % at 10 µM; hit rate 0.17% among 360,000; also: plate controls were buffer without enzyme for full effect and enzyme alone for no effect
FBA Mtb inh – Mtb fructose-bisphosphate aldolase inhibition. purified M. tuberculosis FBA, fluorescence read-out. inhibition, % at 1 µM. hit rate 2.3% among 360,000. AID 588726; in the data active = inhibition above about 27%;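 also: 0% = vehicle and 100% = reference inhibitor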
Target sequence (P9WQA3 whole entry, looked up): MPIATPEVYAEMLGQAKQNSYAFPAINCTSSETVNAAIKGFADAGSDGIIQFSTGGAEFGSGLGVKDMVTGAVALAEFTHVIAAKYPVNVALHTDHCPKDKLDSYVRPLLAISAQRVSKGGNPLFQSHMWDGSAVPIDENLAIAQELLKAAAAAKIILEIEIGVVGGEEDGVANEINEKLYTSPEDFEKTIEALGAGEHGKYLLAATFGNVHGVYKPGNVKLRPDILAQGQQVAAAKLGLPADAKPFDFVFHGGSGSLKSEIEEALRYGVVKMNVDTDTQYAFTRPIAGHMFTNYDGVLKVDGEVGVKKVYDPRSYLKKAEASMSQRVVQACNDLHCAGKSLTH
* = called active by the depositor; ? = inconclusive; . = no result given; + = active, no number. Rule as the data show it, unless noted: active = inhibition above about 30%; inconclusive = no clear call, values can overlap the other calls; inactive = below that.

SMILES	GDH-TPI inh	BoNT F protease	Autofluor counter	Anthrax LF inh2	BoNT A protease	FBA Mtb inh
CN1C(=O)CC(N2CCN(c3ccc(Cl)c(Cl)c3)CC2)C1=O (stereo unspecified)	4	2	16251*	0	0	-1
Cc1csc(NC(=O)CSCC(=O)O)c1-c1nc2ccccc2s1	35*	.	.	.	.	0
CN(C)CCn1c2c(c(SCC(=O)Nc3cccc4ccccc34)nc1=O)CCC2	2	18	4836	4	2	1
O=C(O)c1ccc(N/N=C/c2cccc3nccnc23)cc1	46*	4	4132	0	0	-4
COc1cc(OC)c(-c2nc3cnccc3n2C)cc1OC	9	-5	16895*	-1	?	-1
C=C1CCN([C@@H](CC(C)C)C(=O)N2CCCC2)S(=O)(=O)c2ccccc21	9	-6	4277	-3	0	0
CCOC(=O)NC1(C(F)(F)F)C(=O)N(Cc2ccccc2)C2=C1C(=O)CC(C)(C)C2 (stereo unspecified)	4	-8	25964*	-4	-4	0
COc1ccc(NC(=O)C23CC4CC(C2)CC(n2cnc(Br)n2)(C4)C3)cc1Cl	2	-3	16232*	-1	0	1
C/C=C(/C)C(=O)OC(C)(C)[C@@H]1Cc2c(ccc3ccc(=O)oc23)O1	8	-1	4369	2	0	+
CCn1c(=O)c(C(=O)CN2c3ccccc3CC2C)c(N)n(Cc2ccccc2)c1=O (stereo unspecified)	4	-25	2243	-2	19	2
Cc1cc(C)c(S(=O)(=O)c2c(C)cccc2C)c(OCC(C)C)n1	1	-2	23555*	0	0	1
Cc1c(C)c(C)c2[nH]c(-c3ccc4c(c3)OCO4)nc2c1C	3	?	4659	11	-5	173*
CCOc1cccc2cc(C(=O)NCc3cccnc3)c(=O)oc12	2	3	22159*	-14	?	1
COc1cccc(/C=N/Nc2cc(-n3nc(C)cc3-c3ccccc3)ncn2)c1O	35*	-6	10127	3	0	-1
CCCCNC(=O)c1cc2c(=O)n3cccc(C)c3nc2n(Cc2ccccc2)c1=N	1	9	10058	12	12	150*
CSCCC(NC(=O)c1ccco1)C(=O)NCC1CCCO1 (stereo unspecified)	0	4	8479	5	2	4
O=C(COC(=O)Cc1n[nH]c(=O)c2ccccc12)Nc1c(Cl)cccc1C(F)(F)F	-9	-4	4700	-4	-5	1
COc1ccc(C2=Nn3c(nnc3-c3ccccc3)SC2)cc1OC	13	-5	10676	-9	-3	2
O=C(Nc1ccccc1F)c1cnccn1	-7	-2	4468	-2	0	1
COc1ccc(-n2cc(C(=O)O)c(=O)cc2C)cc1	-5	0	1981	-2	0	2
COC(=O)[C@H](CC(C)C)NC(=O)NC1CCCCC1C (stereo partly specified)	-8	6	17745*	-17	4	-1
Cc1ccc(NC(=O)/C(=C\C=C\c2ccccc2)NC(=O)c2ccccc2)cc1	51*	-2	2441	1	-1	0
Nc1nc2nccc(-c3ccco3)n2n1	21	2	4579	-5	0	+
Cc1ccc(S(=O)(=O)Cc2ccc(C(=O)N3CCC4(CC3)OCCO4)o2)cc1	-11	2	20005*	-3	1	2
O=C1NC(c2ccccc2)=C(c2nc3ccccc3s2)C(c2ccc(O)cc2)N1 (stereo unspecified)	21	2	21586*	-5	2	8
SMILES	GDH-TPI inh	BoNT F protease	Autofluor counter	Anthrax LF inh2	BoNT A protease	FBA Mtb inh
O=C(Nc1cnc2sccn2c1=O)c1ccc(Cl)cc1Cl	-2	2	22211*	0	0	1
O=C(CSc1nnc(COc2ccccc2)o1)N1CCCCC1	4	-16	3372	4	-1	1
c1ccc(-c2ccc3ccccc3n2)cc1	7	-14	5607	-6	-1	0
O=C(NCC(=O)N1CCc2ccccc2C1)c1ccccc1Cl	3	-7	3057	7	-1	0
O=C(CN1C(=O)C2(OCCO2)c2ccccc21)c1ccc(Cl)cc1	17	0	16345*	-3	?	-1
CNc1cnn(-c2ccccc2)c(=O)c1Cl	10	-13	3269	1	-1	0
O=C(N/N=C/C=C/c1ccccc1)c1ccncc1	37*	0	2386	-2	-1	2
Cc1nnc(SCC(=O)c2ccc(Cl)cc2)n(N)c1=O	19	-5	4383	2	0	-4
N#Cc1cccc(-c2csc(C(O)c3ccco3)n2)c1 (stereo unspecified)	-7	-7	3593	-4	0	-5
O=C(N/N=C/c1ccc2c(c1)OCO2)C1COc2ccccc2O1 (stereo unspecified)	15	0	5721	0	-1	-1
CCOC(=O)CC(=O)CSc1nc2ccccc2c(=O)n1-c1ccc(C(=O)N2CCOCC2)cc1	18	0	10639	0	0	1
C/C(=N\NC(=O)c1ccccc1C)c1cccc([N+](=O)[O-])c1	10	27	2824	1	2	0
CC(=O)Nc1cccc(-c2cc3c(c4c2ccn4C)C2CCC3O2)c1 (stereo unspecified)	.	-3	5767	-2	0	161*
CS(=O)(=O)c1ccc2nc(NC(=O)c3ccc(=O)[nH]c3)sc2c1	83*	-16	4218	-7	-7	0
CCC(=O)Nn1cnc2c(c1=O)C1(CCCCC1)Cc1ccccc1-2	-2	-36	4563	-5	1	2
Cc1ccc(C(=O)CSc2nnc(-c3ccccc3)n2-c2ccccc2)o1	6	1	20254*	0	?	1
N#CC(c1ccc(O)cc1)N1CCN(C(C#N)c2ccc(O)cc2)CC1 (stereo unspecified)	82*	-2	4346	-7	0	-1
CC(C)c1nnc(NC(=O)CSc2nc3ccccc3s2)s1	3	5	20149*	-12	4	0
O=C1CC(C(=O)O)c2ccccc2N1 (stereo unspecified)	1	29	9635	2	18	-1
CCCC(=O)NC1=C(N2CC2)C(=O)C(NC(=O)CCC)=C(N2CC2)C1=O	33*	-4	3885	-7	0	-2
Cc1ccc(SCc2cc(=O)[nH]c(Nc3nc(C)c4cccc(C)c4n3)n2)cc1	1	3	22617*	-2	3	-6

Compound activity from PubChem BioAssay.
